In test [1] the test system is Klebsiella pneumoniae. The note with it: Concentration 32 ug.mL-1;; ASSAY_TEST Inhibition of Bacterial Growth; detection method Absorption (OD600); MEDIA CAMHB; plate type 384well; NBS; CORNING #3640; time 18 hr.
Test [2] has as its system Candida albicans. The note with it: Concentration 32 ug.mL-1; ASSAY_TEST Inhibition of Fungal Growth; detection method Absorption (OD530).
Test [3] relates to Cryptococcus neoformans. The following applies: Concentration 32 ug.mL-1; ASSAY_TEST Inhibition of Fungal Growth; detection method Resazurin; Absorption (OD600-OD570); plate type 384well; NBS; CORNING #3640. In general terms: Alamar Blue is a resazurin reagent that responds to reducing activity.

Results with a measured potency or affinity are listed apart.

Results on 60 compounds are retold here after ChEMBL document CHEMBL4513146, “CO-ADD screening of Karazin Kharkiv National University (Ukraine) compounds”.

Turning to `O=C(Cn1nc2ccc(Sc3ccccc3)nn2c1=O)Nc1ccc(F)c(Cl)c1`, the Inhibition (usually the drop in the measured response relative to a control, in per cent) in test [1] is reported as 8.09%; in test [2], 1.47%; in test [3], -7.06%.
Taken in the same sequence, the figures for `Cn1c(=O)c2sccc2n2c(=O)n(Cc3ccc(Cl)cc3)nc12` were 4.35%, -0.47% and -19.86%.
On the same counts, the results for `COc1ccc(NC(=O)Cn2nc3c(SCc4ccc(Cl)cc4)nccn3c2=O)cc1` are 5.73%, -0.37% and -4.83%.
Regarding `Cc1cccc(Oc2nccn3c(=O)n(CC(=O)Nc4cccc(C(F)(F)F)c4)nc23)c1C`, the Inhibition in test [1] is recorded as 9.81%; in test [2] it was 16%; in test [3] it was -8.68%.
Take `Cc1ccc(NC(=O)Cn2nc3ccc(SC(C)(C)C)nn3c2=O)c(C)c1`: the Inhibition in test [1] is given as 14.3%; in test [2] it was 1.14%; in test [3], -21.84%.
Taken in the same sequence, the figures for `Cc1cccc(Oc2nc3ccccc3n3c(=O)n(CC(=O)Nc4ccc5c(c4)OCCO5)nc23)c1C` were 14.16%, -0.7% and -31.77%.
On the same counts, the results for `CC(C)Cn1c(=O)c2sccc2n2c(=O)n(CC(=O)NC(C)C)nc12` are 6.06%, 1.49% and -7.6%.
Taken in the same sequence, the figures for `COc1cccc(-n2ccn3c(SCc4ccc(Cl)cc4)nnc3c2=O)c1` were 9.45%, 2.03% and -6.31%.
For `COc1ccccc1Cn1c(=O)c2sccc2n2c(=O)n(Cc3c(F)cccc3Cl)nc12`, the Inhibition in test [1] is 8.3%; in test [2], -2.27%; in test [3] it was -30.55%.
Taken in the same sequence, the figures for `Cc1ccc(-c2cc3c4nn(CC(=O)NCc5ccccc5Cl)c(=O)n4ccn3n2)cc1C` were 7.47%, -1.05% and -5.01%.
On the same counts, the results for `Cc1ccc(Nc2cc(C)n3c(=O)n(Cc4cc(=O)n5ccccc5n4)nc3n2)cc1F` are 9.15%, -0.76% and -5.54%.
On to `CCc1ccc(NC(=O)Cn2nc3c4cc(-c5ccc(C)c(C)c5)nn4ccn3c2=O)cc1`, for which the Inhibition in test [1] is recorded as 5.45%; in test [2], 21.77%; in test [3] it was -12.06%.
Taken in the same sequence, the figures for `Cc1cc(Br)ccc1NC(=O)Cn1nc2c(Sc3ccccc3)nccn2c1=O` were 5.06%, 6.68% and -7.39%.
On the same counts, the results for `CCc1ccc(NC(=O)Cn2nc3cc(C)nc(Nc4ccc(F)c(C)c4)n3c2=O)cc1` are 8.35%, 8.83% and -9.39%.
Taken in the same sequence, the figures for `N#Cc1ccc(NC(=O)Cn2nc3c(SC4CCCCC4)nccn3c2=O)cc1` were 10.51%, 3.23% and -20.35%.
`COc1cccc(-c2nc(CSc3nc4ccccc4n4c(C)nnc34)c(C)o2)c1OC`: the Inhibition is on record as 8.41% in test [1], 0.37% in test [2] and -19.84% in test [3].
On the same counts, the results for `Cc1ccc(-c2cc3c4nn(CC(=O)N5CCN(c6ccccc6F)CC5)c(=O)n4ccn3n2)cc1C` are 10.7%, 3.33% and -14.81%.
On the same counts, the results for `Cc1ccc(NC(=O)Cn2nc3ccc(C(=O)NCc4ccccc4)cn3c2=O)c(Br)c1` are -0.66%, 7.92% and -19.22%.
As to `COc1cccc(-n2ccn3c(SCC(=O)c4ccc(OC)c(OC)c4)nnc3c2=O)c1`, the Inhibition in test [1] is listed as 7.59%; in test [2], 4.83%; in test [3], -8.41%.
On the same counts, the results for `Cc1cc(C)c(NC(=O)Cn2nc3c4cc(-c5ccc(C)c(C)c5)nn4ccn3c2=O)c(C)c1` are 5.52%, -0.89% and -17.51%.
On the same counts, the results for `COC(=O)c1sccc1NC(=O)CSc1nc2ccccc2n2c(C)nnc12` are 6.24%, 5.11% and -2.05%.
For `CC(C)(C)OC(=O)N1CCC(NC(=O)CCc2nnc3ccc(-c4ccccc4)nn23)CC1`, the results for the Inhibition in test [1], in test [2] and in test [3] were 12.09%, 0.97% and -4.02%, respectively.
On the same counts, the results for `COc1ccc(-c2cc3c4nnc(CCC(=O)NCc5ccc(OC)cc5OC)n4ccn3n2)cc1` are 15.27%, 2.37% and -17.34%.
Regarding `CCc1cccc(NC(=O)Cn2c(=O)c3nnc(C(C)C)n3c3ccccc32)c1`, the Inhibition in test [1] is 9.33%; in test [2], 1.02%; in test [3], -21.01%.
On the same counts, the results for `CCc1ccccc1NC(=O)CSc1nnc2c(=O)n(-c3ccccc3)ccn12` are 11.56%, -0.14% and -23.92%.
Taken in the same sequence, the figures for `COc1ccc(-n2ccn3c(SCC(=O)N4CCN(c5ccccc5F)CC4)nnc3c2=O)cc1` were 15.6%, 2.59% and -14.55%.
Taken in the same sequence, the figures for `Cc1ccc(NC(=O)Cn2nc3ccc(-c4ccc(Cl)cc4)nn3c2=O)cc1` were 3.71%, 1.61% and -4.05%.
As for `Cc1ccc(N(Cc2cc(F)cc(F)c2)S(=O)(=O)c2cccn3c(C)nnc23)cc1`, the Inhibition in test [1] was 11.68%; in test [2], 5.37%; in test [3], -9.88%.
`COc1cccc(-n2ccn3c(SCc4cccc(F)c4)nnc3c2=O)c1`: the Inhibition is on record as 9.47% in test [1], 1.25% in test [2] and -9.96% in test [3].
On the same counts, the results for `COc1ccc(OC)c(NC(=O)Cn2nc3c(SCc4ccc(Cl)cc4)nccn3c2=O)c1` are 1.59%, 23.62% and -18.91%.
For `O=C(Cn1nc2ccc(-c3ccccc3)nn2c1=O)Nc1ccc(Cl)c(C(F)(F)F)c1`, the figures for the Inhibition in test [1], in test [2] and in test [3] were 4.19%, 14.71% and -8.29%, respectively.
On the same counts, the results for `CC(C)CCNC(=O)Cn1nc2n(CC(C)C)c(=O)c3sccc3n2c1=O` are 9.99%, -0.63% and -16.87%.
For the compound `CCCc1nnc2c(=O)n(CC(=O)Nc3ccc(Br)cc3)c3ccccc3n12`, the Inhibition is given as 14.09% in test [1], 0.11% in test [2] and -25.88% in test [3].
On the same counts, the results for `COc1ccccc1N1CCN(C(=O)Cn2nc3ccc(-c4ccc(C)c(C)c4)nn3c2=O)CC1` are 9.25%, -0.19% and -3.44%.
Taken in the same sequence, the figures for `Cc1cc(C)cc(N(Cc2cc(C)ccc2C)S(=O)(=O)c2cccn3c(C)nnc23)c1` were 4.69%, 1.02% and -8.76%.
For `Cc1cccc(NC(=O)Cn2nc3c4cc(-c5ccc(F)cc5)nn4ccn3c2=O)c1C`, the Inhibition in test [1] is 6.39%; in test [2], 16.67%; in test [3] it was -22.65%.
Taken in the same sequence, the figures for `Cc1cc(NC(=O)Cn2nc3ccc(SC(C)(C)C)nn3c2=O)ccc1Br` were 5.26%, 32.86% and -21.27%.
On the same counts, the results for `CCOc1ccc(-n2ccn3c(SCC(=O)Nc4cccc(CC)c4)nnc3c2=O)cc1` are -1.92%, 12.86% and -9.18%.
On the same counts, the results for `CCc1nnc2c(S(=O)(=O)N(Cc3ccccc3C)c3ccc(C(C)C)cc3)cccn12` are 3.73%, 21.84% and -8.38%.
Take `COc1ccc(N2CCN(C(=O)Cn3nc4ccc(S(=O)(=O)C(C)(C)C)nn4c3=O)CC2)cc1`: the Inhibition in test [1] is listed as 18.13%; in test [2], -0.23%; in test [3], -28.46%.
On the same counts, the results for `COc1cccc(Cn2nc3ccc(-c4ccccc4)nn3c2=O)c1` are 7.25%, 2.39% and -3.25%.
Taken in the same sequence, the figures for `C=Cc1ccc(CSc2nnc3c(=O)n(-c4ccc(Br)cc4)ccn23)cc1` were 3.16%, 0.16% and -7.54%.
Turning to `Cc1nnc2c(=O)n(CC(=O)Nc3cccc(F)c3)c3ccccc3n12`, the values for the Inhibition in test [1], in test [2] and in test [3] were 11.8%, 1.2% and -2.05%, respectively.
Turning to `COc1cccc(CNC(=O)CCc2nnc3ccc(-c4ccc(C)cc4)nn23)c1`, the values for the Inhibition in test [1], in test [2] and in test [3] were 5.64%, 2.05% and -1.51%, respectively.
On the same counts, the results for `CCOc1ccc(-n2ccn3c(SCC(=O)Nc4cc(Cl)ccc4OC)nnc3c2=O)cc1` are 12.81%, 1.86% and -5.56%.
With `COc1ccc(Cl)cc1NC(=O)Cn1nc2ccc(Sc3ccccc3)nn2c1=O`, the Inhibition in test [1] was 0.86%; in test [2] it was 45.02%; in test [3] it was -15.66%.
Taken in the same sequence, the figures for `COc1ccc(Cl)cc1NC(=O)Cn1nc2c3cc(-c4ccc(C)cc4)nn3ccn2c1=O` were 5.55%, 14.91% and -9.24%.
Consider `COc1cccc(CN(c2ccccc2)S(=O)(=O)c2ccc3nncn3c2)c1`, for which the Inhibition in test [1] is listed as 0.32%; in test [2], 2.69%; in test [3] it was -7.16%.
`Cc1ccc(Cl)cc1NC(=O)CSc1nnc2c(=O)n(-c3ccccc3)ccn12`: the Inhibition in test [1] was 9.22%; in test [2], 2.4%; in test [3] it was -17.19%.
Taken in the same sequence, the figures for `CCc1ccc(N(Cc2cc(F)cc(F)c2)S(=O)(=O)c2cccn3c(C)nnc23)cc1` were 2.59%, 0.73% and -2.77%.
On to `Cc1cc(C)cc(Oc2nccn3c(=O)n(CC(=O)Nc4ccc(Cl)cc4F)nc23)c1`, for which the Inhibition is 14.33% in test [1], 0.59% in test [2] and -7.4% in test [3].
Taken in the same sequence, the figures for `CCOc1ccc(-n2ccn3c(SCC(=O)Nc4cc(OC)cc(OC)c4)nnc3c2=O)cc1` were 3.96%, 2.98% and -7.81%.
On the same counts, the results for `O=C(Cn1nc2ccc(-c3ccc(Cl)cc3)nn2c1=O)Nc1ccccc1` are 1.21%, 1.7% and -12.99%.
On the same counts, the results for `COc1ccccc1-n1ccn2c(SCC(=O)N3CCN(c4ccccc4F)CC3)nnc2c1=O` are 14.09%, 3.15% and -10.82%.
On to `O=C(CCc1nnc2c3cc(-c4ccc(F)cc4)nn3ccn12)N1CCC(Cc2ccccc2)CC1`, for which the values for the Inhibition in test [1], in test [2] and in test [3] were 4.22%, -1.12% and -13.61%, respectively.
On the same counts, the results for `COc1ccc(CNC(=O)CSc2nnc3c4cc(-c5ccccc5)nn4ccn23)cc1` are 15.76%, 0.38% and -28.39%.
`Cc1cc2nn(CC(=O)NCc3ccccc3)c(=O)n2c(Nc2ccc(C)c(F)c2)n1`: the values for the Inhibition in test [1], in test [2] and in test [3] were 12.56%, 6.49% and -3.12%, respectively.
Taken in the same sequence, the figures for `CCc1nnc2c(SCC(=O)Nc3ccccc3Br)nc3ccccc3n12` were 11.72%, 2.39% and -22.99%.
Taken in the same sequence, the figures for `CCc1ccccc1Sc1nccn2c(=O)n(CC(=O)Nc3cccc(Br)c3)nc12` were 8.38%, 2.9% and -6.91%.
As for `CCc1nnc2c(S(=O)(=O)N(Cc3ccc(OC)c(F)c3)c3ccccc3)cccn12`, the Inhibition in test [1] is 7.72%; in test [2], -1.05%; in test [3], -3.11%.
